Rows were chosen to be rich in hits. Some 19% of all compounds tested hit in one or more screens of this group.
DT40 TDP1 CPT: growth inhibition of DT40 Tdp1-/-;hTDP1 cells with camptothecin (screen for TDP1 inhibitors). chicken DT40 Tdp1-/-;hTDP1 cells + 20 nM CPT, ATP luminescence, 48 h. AID 686979. 12% of 420,000 active. Potency, µM (highest dose often 46.2 µM), hits mostly inhibitors; further: nearly all actives have a fitted effect of over 55% in size
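Chicken DT40 Tdp1-/- cells complemented with human TDP1, 400 cells/well, exposed to compounds plus 20 nM camptothecin for at least 48 h at 37 C; viability read as ATP content by CellTiter-Glo luminescence.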
KB-V1 MDR tox: KB-V1 MDR subline cytotoxicity. Potency, µM (series often up to 46.1 µM), hits mostly cytotoxic. AID 1347076. 3.4% of 400,000 active. KB-V1 MDR cells viability, CellTiter-Glo, 72 h; further: nearly all actives have a fitted effect of over 60% in size
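KB-V1 MDR subline cells in DMEM (phenol-red free, 10% FBS) exposed to compounds in qHTS concentration series for 72 h at 37 degrees C. Viability read by CellTiter-Glo luminescence; concentration-effect curves fitted after normalization and correction.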
HT1080NT lethal: kills 2HG-producing HT-1080-NT fibrosarcoma cells; AID 686970; HT-1080-NT fibrosarcoma viability, CellTiter-Glo ATP luminescence, 48 h; Potency, µM (series often up to 46.1 µM), hits mostly cytotoxic; 1.6% of 360,000 active;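 further: NT is the 2HG producing partner of a matched IDH1 knockdown line; nearly all actives have a fitted effect of over 55% in size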
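HT-1080-NT fibrosarcoma cells (2HG-overproducing), 750 cells/well in RPMI with 5% FBS, dosed after 2 h and incubated 48 h at 37C. CellTiter-Glo luminescence normalized to DMSO and no-cell wells; concentration-response curves fitted and classed.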
KB-3-1 cytotox: KB-3-1 parental cell cytotoxicity; KB-3-1 viability, CellTiter-Glo ATP luminescence, 72 h; Potency, µM (top dose mostly 46.1 µM), actives largely listed as cytotoxic; 1.4% of 400,000 active; further: nearly all actives have a fitted effect of over 60% in size
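Parental KB-3-1 adenocarcinoma cells in phenol-red-free DMEM with 10% FBS were pin-treated with compounds at several concentrations, incubated 72 h at 37 °C, and viability read by CellTiter-Glo luminescence; concentration-effect curves were fitted after normalization.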
HT1080 IDH1KD tx: HT-1080 IDH1 knockdown cell toxicity (counter line); HT-1080 IDH1 knockdown viability, ATP luminescence, 48 h; Potency, µM (doses to about 46.1 µM), most hits filed as cytotoxic; 2% of 360,000 active
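Luminescent ATP read-out (CellTiter-Glo, 10 min at room temperature) after 48 h compound exposure at 37 °C gave viability of IDH1-knockdown HT-1080 cells. Activity was normalised to DMSO and cell-free wells, then fitted as concentration-response curves.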
TDP1 cell noCPT: qHTS for Inhibitors of human tyrosyl-DNA phosphodiesterase 1 (TDP1): qHTS in cells in absence of CPT; DT40 Tdp1-/- hTDP1 cells, no CPT, ATP luminescence, 48 h; Potency, µM (top dose mostly 46.2 µM), actives largely listed as inhibitors; 15% of 420,000 active; AID 686978, 2013; further: nearly all actives have a fitted effect of over 55% in size
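Luminescent ATP content (CellTiter-Glo) served as the growth readout. Knockout chicken DT40 cells expressing human TDP1 were exposed to compounds without camptothecin for a minimum 48 hr at 37 °C.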
Numbers stand for hits; - = inactive; ? = inconclusive; . = not tested or not shown; [ ] = remark or other dose. The call rests on the fitted dose curve; in most records, active means well fitted curve in the direction sought with a large enough effect; inconclusive means small, poorly fitted or top-dose-only effect, or another doubt; inactive means no such curve, though single readings can be large; an effect the other way counts as inactive or inconclusive.

SMILES	DT40 TDP1 CPT	KB-V1 MDR tox	HT1080NT lethal	KB-3-1 cytotox	HT1080 IDH1KD tx	TDP1 cell noCPT
COc1ccccc1OCCCn1c(C)c(C#N)c2ccccc21	21µM	?	-	?	-	26µM
Cc1ccccc1-c1csc(C(O)(c2ccccc2)C(F)(F)F)n1 (configuration not stated)	?	-	?	-	?	?
NS(=O)(=O)c1ccc(CCNc2ncnc3c2cnn3-c2cccc(Cl)c2)cc1	?	-	.	-	.	?
CCC(CC)C(=O)Nc1ccc(Cl)c(Cl)c1	-	?	-	-	-	13µM
CCN(C(=N)N=C(N)N)c1ccccc1	?	?	-	-	-	18.4µM
Cc1cc[n+](CC(=O)c2ccc(NC(=O)c3ccccc3)cc2)cc1	?	-	-	?	-	?
O=C1CCC/C1=C\c1ccccc1	-	-	-	-	-	-
CCCCNC(=S)N/N=C/c1cc(C)ccc1C	5.2µM	?	-	?	-	6.5µM
Cc1cc(Br)ccc1OCC(=O)N(Cc1nc(-c2ccccc2)no1)C(C)C	-	-	-[9.24 µM]	?	-	-
COc1cccc(NC(=O)Cc2cccs2)c1	-	?	-	-	-	-
CC1CC(C)CN(S(=O)(=O)c2ccc(C(=O)Nc3sccc3C(N)=O)cc2)C1 (configuration not stated)	18.4µM	?	-	-	?	20.6µM
Cc1noc(C)c1S(=O)(=O)N1CCN(c2ccc(Cl)cc2)CC1	?	-	-	-	-	-
COc1ccc(C(=O)N2CCN(C(=O)C3CCCO3)CC2)cc1[N+](=O)[O-] (configuration not stated)	-	?	-	-	-	-
CCOC(=O)c1ccc(NC(=O)C(CC)Sc2nc3ncccc3o2)cc1 (configuration not stated)	-	.	.	.	.	?
COc1ccc(-n2cc(CN3CCC(OC)CC3)c(-c3cccc(F)c3)n2)cc1	-	-	-	-	-	-
O=C(c1ccccn1)N(Cc1ccco1)C1(C(=O)NC2CCCCC2)CCCCC1	?	9.2µM	-	-	-	?
O=C(CCN1CCCCC1)c1ccccc1	11.2µM	-	-	-	-	12.6µM
CCn1c2ccccc2c2cc(/C=N/n3cnnc3)ccc21	18µM	-	?	-	-	-
CCn1c(COc2ccc(OC)cc2)nc2ccccc21	-	?	-	-	-	?
CCc1ccc(-c2csc3[n+]2CCN3C(C)=O)cc1	?	-	-	-	-	25.9µM
COC(=O)c1ccccc1NC(=O)CCCn1nc(C)c2sc3ccccc3c2c1=O	-	-	.	-	.	?
Cc1cccc2cc(CN(Cc3cccs3)C3(c4nnnn4C4CCCC4)CCCC3)c(=O)[nH]c12	?	-	-	-	-	20.6µM
CCCCN1C(=O)C(CC(=O)NCCN2CCOCC2)CC(C(=O)N(C)C)=C1C (configuration not stated)	-	-	-	-	-	-
CCOc1ccc(NC(=O)CN2CCN(c3ccc(F)cc3)CC2)cc1S(=O)(=O)N1CCCC1	?	-	-	-	-	?
Cc1cc(NC(=O)Nc2nnc(N(C)C3CCCCC3)s2)ccc1Br	?	-	.	-	.	?
CCc1cccc(C)c1NC(=O)c1cc(S(=O)(=O)N(C)Cc2ccccc2)ccc1F	29.1µM	?	.	-	.	8.2µM
N#C/C(=C\c1c(Oc2ccc(F)cc2)nc2ccccn2c1=O)c1nc2ccccc2s1	?	-	.	-	.	12µM
Cc1ccc2cc(C(c3nnnn3C3CCCC3)N(Cc3ccco3)Cc3cccs3)c(=O)[nH]c2c1 (configuration not stated)	23µM	-	-	-	-	?

Screens from PubChem.
